Where “and” joins values, the source holds several entries; their conditions need not be identical. Equal entries are not always repeated. Results filed as inconclusive are left out. Calls of active or inactive are those of the source. Unless noted, the call rests on the fitted dose curve; in most records, active means well fitted curve in the direction sought with a large enough effect; inconclusive means small, poorly fitted or top-dose-only effect, or another doubt; inactive means no such curve, though single readings can be large; an effect the other way counts as inactive or inconclusive.
Tests used:
[1] = target: Cytochrome P450 1A2 (Homo sapiens) (UniProt P05177); test: p450-cyp1a2 (AID 410; calls by dose curve; further: potency means the concentration at half of the fitted maximal effect)
In short: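 Luminescent readout of luciferin formed from Luciferin-ME by human CYP1A2; data normalized against complete inhibition by 57 uM furafylline. Enzyme 20nM, substrate 100uM at Km, 100mM KPO4 buffer, 60 min reaction at room temperature.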

[2] = target: Glucocorticoid receptor (Homo sapiens) (UniProt P04150); test: GR-EFC Redistribution (AID 451; calls by dose curve; further: potency means the concentration at half of the fitted maximal effect); settings: CHO-K1 GR-EFC translocation, beta-gal luminescence, 2 h
In short: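 CHO-K1 cells stably expressing nuclear-localized β-gal enzyme acceptor and GR fused C-terminally to the enzyme donor fragment; ligand-driven nuclear translocation restores β-gal by complementation. Compounds titrated up to 46 uM final, 2 h at 37 °C; luminescence read.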

[3] = target: Mitogen-activated protein kinase 10 (Mus musculus) (UniProt Q61831); test: JNK3 AlphaScreen Assay (AID 530; active means well fitted curve in either direction with a large enough effect, not every such curve was filed as active;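 further: kinase came from lysate of stimulated human HepG2 cells; signal reports phosphorylation of biotinylated GST-cJun 1-79 at Ser73 with 10 µM ATP; on the % scale 0 is the no-effect control and ±100 the full control effect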)
In short: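 Inhibitors reduce antibody binding to phosphorylated biotin-cJun, lowering AlphaScreen luminescence. Lysates from HepG2 cells pre-activated by IL-1beta plus TNF-alpha supplied JNK3; compounds were titrated.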

[4] = target: Cytochrome P450 3A4 (Homo sapiens) (UniProt P08684); test: qHTS Assay for Activators of Cytochrome P450 3A4 (AID 885); further: nearly all actives have a fitted effect of over 65% in size
In short: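 Quantitative HTS format: compounds preincubated with 20nM human CYP3A4 and Luciferin-PPXE substrate at KM, reaction started by NADPH regeneration, stopped after 60 min, luciferase luminescence read 20 min later.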

[5] = Primary qHTS for small molecule stabilizers of the endoplasmic reticulum resident proteome: Secreted ER Calcium Modulated Protein (SERCaMP) assay (AID 1508630); further: on the % scale 0 is the no-effect control and ±100 the full control effect
In short: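 GLuc-SERCaMP-expressing SH-SY5Y cells, pretreated 16 h with compound, are challenged with thapsigargin to empty ER calcium stores; after 4 h, coelenterazine is added directly to the medium and luminescence is imaged.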

[6] = AP1 Signaling Pathway (AID 357; active means well fitted curve in either direction with a large enough effect, not every such curve was filed as active;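 further: ME-180 reporter cells stimulated with EGF at its EC50 level; on the % scale 0 is the no-effect control and ±100 the full control effect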); settings: ME-180 AP-1-bla reporter, EGF-induced, beta-lactamase ratio, 5 h; at 7.69 µM (top of the series) unless noted
In short: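 Beta-lactamase reporter under AP-1 response element, ME-180 background. Stimulus: EC50 EGF. Compound exposure 5 h, 37 °C. Detection: CCF4, 2.5 h RT, 460/530 nm. Values: AC50 from titration.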

[7] = NFAT Signaling Pathway (AID 444; active means well fitted curve in either direction with a large enough effect, not every such curve was filed as active;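 further: carbachol stimulus at about its EC50 of 1 µM final; on the % scale 0 is the no-effect control and ±100 the full control effect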); settings: Jurkat NFAT-bla M1, carbachol, beta-lactamase ratio, 5 h; at 7.69 µM (top of the series) unless noted
In short: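 Jurkat cells carrying an NFAT-driven β-lactamase reporter and co-transfected muscarinic M1 receptor were treated with compound plus carbachol (1 uM final, an EC50 level) for 5 h at 37 °C. CCF4 loading followed for 1 h at RT; 460/530 nm ratio gave %activity.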

[8] = Stat Signaling Pathway (AID 446; active means well fitted curve in either direction with a large enough effect, not every such curve was filed as active); settings: ME-180 (cervical carcinoma) SIE beta-lactamase reporter, IL-6 stimulated, 5 h; at 7.69 µM (top of the series) unless noted
In short: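 IL-6/STAT signaling read in ME-180 cells via an SIE beta-lactamase reporter. Stimulus was 40 pM IL-6 (its AC50) for 5 hrs, so both activation and inhibition register.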

[9] = target: Glucocorticoid receptor (Homo sapiens) (UniProt P04150); test: GR-GFP Redistribution (AID 450;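 active means compounds whose dose series gives a full or clear partial fitted curve of increased nuclear translocation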; further: potency means the concentration at half of the fitted maximal effect); settings: U2OS GR-GFP nuclear translocation, laser cytometry, 2 h
[10] = target: Cytochrome P450 3A4 (Homo sapiens) (UniProt P08684); test: qHTS Assay for Inhibitors and Substrates of Cytochrome P450 3A4 (AID 884); further: on the % scale 0 is the no-effect control and ±100 the full control effect; nearly all actives have a fitted effect of over 50% in size
In short: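 20 nM human CYP3A4 with 25 uM Luciferin-PPXE (at KM) in 200 mM KPO4, preincubated 10 min with compound; NADPH regeneration started a 60 min RT reaction. Luciferin detected by luminescence, normalized to 57 uM ketoconazole as full inhibition.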

[11] = Confirmation and Secondary Assay for Modulators of Hemoglobin Beta Chain Splicing at IVS2 654 locus (AID 910);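 further: per-well total GFP intensity by laser scanning cytometry after 2-day treatment; % of control where 0% means no effect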
In short: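 HeLa cells stably carrying EGFP interrupted by mutant beta-globin IVS2-654 intron (CMV-driven) were treated with compound for 2 days at 37C; corrected splicing was scored as total peak GFP intensity per well (488 nm excitation, 500-520 nm emission).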

[12] = Confirmation and Secondary Assay for Modulators of Hemoglobin Beta Chain Splicing at IVS2 705 locus (AID 930);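 further: HeLa cells stably expressing the EGFP-705 splicing reporter; GFP fluorescence per well restored by corrected splicing of the IVS2-705 intron in EGFP; % of control where 0% means no effect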
In short: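 Stable HeLa line with EGFP disrupted by mutant beta-globin intron 2 (705). Overnight attachment, then 2 days of compound at 37C, 5% CO2. Signal: peak GFP intensity summed over objects 5-250 µm.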

[13] = qHTS Assay for Lipid Storage Modulators (AID 1519; calls by dose curve); settings: Drosophila S3 cells, BODIPY lipid droplet/cell ratio, laser cytometry, cells loaded with oleic acid
In short: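 Cells seeded at 5,000 per well were treated with compounds over a concentration series and loaded with oleic acid (400 uM, as added). Lipid droplet fluorescence (488 nm excitation, 500-530 nm channel) was read by laser-scanning cytometry and normalized to 20 uM Triacsin C.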

[14] = target: Ubiquitin carboxyl-terminal hydrolase 1 (Homo sapiens) (UniProt O94782); test: Inhibitors of USP1/UAF1: Pilot qHTS (AID 504865);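 further: rhodamine fluorescence freed from ubiquitin-rhodamine substrate followed over time; top concentration of the series differs between compounds; on the % scale 0 is the no-effect control and ±100 the full control effect; nearly all actives have a fitted effect of over 35% in size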
In short: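 Enzyme-free wells gave the negative control, while test wells held 1nM USP1/UAF1 preincubated with compound for 15 min at room temperature. Ub-Rho at 150nM final started the reaction, and fluorescence at 480/540 nm was recorded kinetically.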

[15] = target: 3',5'-cyclic-AMP phosphodiesterase 4B (Homo sapiens) (UniProt Q07343); test: qHTS Assay for Inhibitors of PDE-IV (AID 607; active means well fitted activation curve with a large enough effect in the main read-out, with a control signal flat, not every such curve was filed as active; further: % of control where 0% means no effect)
In short: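 Live HEK293 cells with a modified cyclic nucleotide-gated (CNG) channel report intracellular cAMP via membrane-potential dye fluorescence (ex 535/em 590 nm). Endogenous PDE-IV was targeted. Compounds were tested at up to 22.9 uM final; RO 20-1724 100 uM served as control.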

[16] = target: Rap guanine nucleotide exchange factor 3 (Homo sapiens) (UniProt O95398); test: Confirmatory qHTS for antagonist of cAMP-regulated guanine nucleotide exchange factor 3 (EPAC1) (AID 1645880);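 further: plate controls were DMSO only for no effect and full effect of the ATA control for full effect; nearly all actives have a fitted effect of over 55% in size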
In short: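 Nucleotide exchange uses 100 nM EPAC1, 250 nM RAP1B-BODIPY-GDP and 50 uM GDP, with compounds in a concentration-titration series. After 5 min at room temperature, fluorescence (480 nm ex/540 nm em) is read every 5 min for 30 min. Data are normalized to control ATA and DMSO.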

[17] = target: Rap guanine nucleotide exchange factor 3 (Homo sapiens) (UniProt O95398); test: Confirmatory qHTS for agonist of cAMP-regulated guanine nucleotide exchange factor 3 (EPAC1) (AID 1645881);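 further: EPAC1 catalysed release of BODIPY-GDP from Rap1B seen as fluorescence loss; 100% = effect of cAMP agonist control; nearly all actives have a fitted effect of over 75% in size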
[18] = target: Rap guanine nucleotide exchange factor 4 (Homo sapiens) (UniProt Q8WZA2); test: Confirmatory qHTS for agonist of cAMP-regulated guanine nucleotide exchange factor 4 (EPAC2) (AID 1645884);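 further: nucleotide exchange releases bodipy-GDP from Rap1 and this lowers its fluorescence; on the % scale 0 is the no-effect control and ±100 the full control effect; nearly all actives have a fitted effect of over 65% in size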
[19] = target: Rap guanine nucleotide exchange factor 4 (Homo sapiens) (UniProt Q8WZA2); test: Confirmatory qHTS for antagonist of cAMP-regulated guanine nucleotide exchange factor 4 (EPAC2) (AID 1645885); further: on the % scale 0 is the no-effect control and ±100 the full control effect; nearly all actives have a fitted effect of over 25% in size
[20] = measured here: cell count channel max response
[21] = measured here: lipid channel max response

Chain of Rap guanine nucleotide exchange factor 3 (Homo sapiens) (O95398 whole entry, looked up): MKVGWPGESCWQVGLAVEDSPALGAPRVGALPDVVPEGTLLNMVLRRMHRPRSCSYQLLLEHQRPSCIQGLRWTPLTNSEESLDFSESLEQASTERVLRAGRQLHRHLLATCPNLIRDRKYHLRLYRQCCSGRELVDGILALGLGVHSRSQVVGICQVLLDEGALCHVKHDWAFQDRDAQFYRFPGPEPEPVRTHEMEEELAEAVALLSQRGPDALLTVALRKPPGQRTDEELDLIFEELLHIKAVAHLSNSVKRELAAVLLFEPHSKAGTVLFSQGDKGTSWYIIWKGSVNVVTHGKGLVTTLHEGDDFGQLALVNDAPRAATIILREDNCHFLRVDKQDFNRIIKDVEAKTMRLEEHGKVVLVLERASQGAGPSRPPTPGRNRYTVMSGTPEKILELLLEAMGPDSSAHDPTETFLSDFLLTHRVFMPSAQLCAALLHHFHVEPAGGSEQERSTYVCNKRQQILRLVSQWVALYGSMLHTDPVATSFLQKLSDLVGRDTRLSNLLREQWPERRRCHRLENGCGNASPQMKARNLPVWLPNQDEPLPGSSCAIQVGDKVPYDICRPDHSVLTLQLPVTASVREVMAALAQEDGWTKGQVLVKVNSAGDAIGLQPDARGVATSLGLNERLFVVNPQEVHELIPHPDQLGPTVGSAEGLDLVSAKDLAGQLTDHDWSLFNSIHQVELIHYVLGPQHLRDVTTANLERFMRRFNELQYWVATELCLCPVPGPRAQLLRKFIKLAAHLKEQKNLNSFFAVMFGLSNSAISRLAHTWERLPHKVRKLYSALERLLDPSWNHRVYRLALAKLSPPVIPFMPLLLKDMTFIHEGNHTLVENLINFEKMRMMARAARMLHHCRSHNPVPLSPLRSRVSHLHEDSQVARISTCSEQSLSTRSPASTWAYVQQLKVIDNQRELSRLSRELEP
Chain of Rap guanine nucleotide exchange factor 4 (Homo sapiens) (Q8WZA2 whole entry, looked up): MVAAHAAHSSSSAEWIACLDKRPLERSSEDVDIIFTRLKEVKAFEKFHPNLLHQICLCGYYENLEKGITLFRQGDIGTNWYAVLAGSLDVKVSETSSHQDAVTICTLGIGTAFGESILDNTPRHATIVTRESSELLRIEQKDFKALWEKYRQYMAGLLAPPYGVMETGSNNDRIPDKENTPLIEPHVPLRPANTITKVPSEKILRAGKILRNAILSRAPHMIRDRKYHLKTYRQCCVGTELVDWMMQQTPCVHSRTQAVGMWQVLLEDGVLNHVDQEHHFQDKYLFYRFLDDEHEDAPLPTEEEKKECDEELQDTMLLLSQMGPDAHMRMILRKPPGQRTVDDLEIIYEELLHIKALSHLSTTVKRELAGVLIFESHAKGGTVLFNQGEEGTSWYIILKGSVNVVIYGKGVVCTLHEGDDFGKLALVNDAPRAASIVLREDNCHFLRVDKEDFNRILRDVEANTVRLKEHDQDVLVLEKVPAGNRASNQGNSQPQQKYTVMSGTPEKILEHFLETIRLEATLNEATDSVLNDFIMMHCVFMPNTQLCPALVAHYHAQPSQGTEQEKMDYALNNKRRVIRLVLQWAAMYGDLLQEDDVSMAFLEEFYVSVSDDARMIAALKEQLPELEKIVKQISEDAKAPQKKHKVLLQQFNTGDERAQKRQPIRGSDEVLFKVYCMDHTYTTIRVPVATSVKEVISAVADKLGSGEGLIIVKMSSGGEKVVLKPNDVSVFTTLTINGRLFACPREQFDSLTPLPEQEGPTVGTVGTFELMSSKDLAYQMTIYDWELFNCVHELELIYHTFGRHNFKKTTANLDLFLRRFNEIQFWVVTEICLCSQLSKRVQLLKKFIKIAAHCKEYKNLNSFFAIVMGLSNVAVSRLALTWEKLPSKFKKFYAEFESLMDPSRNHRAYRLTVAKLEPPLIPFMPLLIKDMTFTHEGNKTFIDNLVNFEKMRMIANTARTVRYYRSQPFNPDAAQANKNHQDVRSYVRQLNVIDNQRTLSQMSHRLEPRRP
Chain of Glucocorticoid receptor (Homo sapiens) (P04150 whole entry, looked up, the tested form may be a part): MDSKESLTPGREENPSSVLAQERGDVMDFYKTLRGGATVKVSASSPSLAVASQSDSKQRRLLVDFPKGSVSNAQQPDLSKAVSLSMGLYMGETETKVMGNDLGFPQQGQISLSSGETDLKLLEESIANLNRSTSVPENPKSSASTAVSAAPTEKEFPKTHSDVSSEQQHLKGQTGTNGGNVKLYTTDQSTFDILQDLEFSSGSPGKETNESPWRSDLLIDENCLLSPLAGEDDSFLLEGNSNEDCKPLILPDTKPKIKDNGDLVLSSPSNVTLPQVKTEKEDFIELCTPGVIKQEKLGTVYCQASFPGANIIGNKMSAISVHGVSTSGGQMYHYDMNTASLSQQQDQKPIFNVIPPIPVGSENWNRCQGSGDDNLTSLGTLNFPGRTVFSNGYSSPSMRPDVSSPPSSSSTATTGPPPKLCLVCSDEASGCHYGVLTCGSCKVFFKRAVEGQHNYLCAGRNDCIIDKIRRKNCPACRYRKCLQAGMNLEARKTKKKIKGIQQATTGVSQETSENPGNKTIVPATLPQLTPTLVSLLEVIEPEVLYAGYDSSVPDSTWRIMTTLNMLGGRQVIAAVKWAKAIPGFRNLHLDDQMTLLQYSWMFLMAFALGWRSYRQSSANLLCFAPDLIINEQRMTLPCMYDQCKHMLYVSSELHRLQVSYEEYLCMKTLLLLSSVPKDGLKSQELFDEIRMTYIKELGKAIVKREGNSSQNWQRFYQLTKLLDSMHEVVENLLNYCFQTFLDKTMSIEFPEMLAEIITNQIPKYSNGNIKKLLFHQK
Chain of Cytochrome P450 1A2 (Homo sapiens) (P05177 whole entry, looked up): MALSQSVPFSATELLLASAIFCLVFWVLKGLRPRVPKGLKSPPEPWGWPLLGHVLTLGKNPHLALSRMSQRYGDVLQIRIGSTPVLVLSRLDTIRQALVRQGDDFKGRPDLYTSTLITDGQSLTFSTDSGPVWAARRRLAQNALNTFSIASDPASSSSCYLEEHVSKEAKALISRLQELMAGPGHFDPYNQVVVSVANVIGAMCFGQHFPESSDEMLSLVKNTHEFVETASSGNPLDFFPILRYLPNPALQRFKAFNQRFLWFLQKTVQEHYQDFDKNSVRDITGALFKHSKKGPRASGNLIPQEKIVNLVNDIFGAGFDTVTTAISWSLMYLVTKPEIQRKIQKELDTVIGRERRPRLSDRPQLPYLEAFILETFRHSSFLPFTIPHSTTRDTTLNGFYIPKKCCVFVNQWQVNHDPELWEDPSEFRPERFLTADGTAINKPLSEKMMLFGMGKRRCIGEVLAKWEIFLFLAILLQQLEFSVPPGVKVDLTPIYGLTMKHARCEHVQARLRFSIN
Chain of Cytochrome P450 3A4 (Homo sapiens) (P08684 whole entry, looked up): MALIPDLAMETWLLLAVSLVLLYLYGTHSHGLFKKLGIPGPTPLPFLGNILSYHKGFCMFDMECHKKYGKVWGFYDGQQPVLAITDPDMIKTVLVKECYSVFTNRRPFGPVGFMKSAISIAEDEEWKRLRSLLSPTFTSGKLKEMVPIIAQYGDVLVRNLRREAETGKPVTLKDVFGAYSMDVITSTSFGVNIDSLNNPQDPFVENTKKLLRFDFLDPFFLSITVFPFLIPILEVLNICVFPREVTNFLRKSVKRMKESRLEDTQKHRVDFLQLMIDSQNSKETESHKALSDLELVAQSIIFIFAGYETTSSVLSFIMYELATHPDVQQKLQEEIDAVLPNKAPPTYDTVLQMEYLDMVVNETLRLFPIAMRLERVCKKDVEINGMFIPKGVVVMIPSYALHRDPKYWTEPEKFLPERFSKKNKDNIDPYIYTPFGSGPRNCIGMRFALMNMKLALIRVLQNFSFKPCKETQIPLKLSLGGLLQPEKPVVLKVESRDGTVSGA
Chain of Ubiquitin carboxyl-terminal hydrolase 1 (Homo sapiens) (O94782 whole entry, looked up): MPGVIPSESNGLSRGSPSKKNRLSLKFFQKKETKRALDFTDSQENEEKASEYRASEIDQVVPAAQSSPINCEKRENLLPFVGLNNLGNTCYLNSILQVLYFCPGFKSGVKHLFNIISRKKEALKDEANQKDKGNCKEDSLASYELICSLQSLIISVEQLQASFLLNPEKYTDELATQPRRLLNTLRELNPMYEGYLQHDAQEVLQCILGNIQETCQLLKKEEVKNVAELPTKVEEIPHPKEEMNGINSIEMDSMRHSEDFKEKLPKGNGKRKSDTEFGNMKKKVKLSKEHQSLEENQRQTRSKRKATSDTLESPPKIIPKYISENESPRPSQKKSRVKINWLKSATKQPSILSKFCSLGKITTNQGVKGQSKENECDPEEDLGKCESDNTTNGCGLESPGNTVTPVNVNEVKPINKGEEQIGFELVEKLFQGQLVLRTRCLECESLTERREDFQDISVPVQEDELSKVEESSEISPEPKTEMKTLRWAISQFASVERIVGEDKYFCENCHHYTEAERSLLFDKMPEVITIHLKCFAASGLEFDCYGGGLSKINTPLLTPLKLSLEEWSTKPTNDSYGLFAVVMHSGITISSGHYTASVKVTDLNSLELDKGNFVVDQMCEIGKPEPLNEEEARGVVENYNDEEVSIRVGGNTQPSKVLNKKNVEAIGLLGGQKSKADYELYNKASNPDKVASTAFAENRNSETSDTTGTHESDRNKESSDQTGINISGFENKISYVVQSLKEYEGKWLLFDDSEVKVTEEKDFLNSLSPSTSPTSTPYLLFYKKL

O=[N+]([O-])c1cccc2c[nH]nc12
active: Potency [1] 2.51 µM
inactive: Potency [2] > 46 µM | Potency [3] | Potency [4] | outcome [5]

CC(=O)Oc1ccccc1C(=O)Oc1ccccc1C(=O)O
-5.13% and 0.698%: max response [13, 21]
inactive: activity change, negative = inhibition [6] 6.88% [at 17.2 µM] | activity change, negative = inhibition [7] 3.91% [at 17.2 µM] | activity, negative = inhibition [8] 8.87% [at 17.2 µM] | Potency [9] > 20.6 µM | Potency [2] > 20.6 µM | Potency [3] | Potency [10] | Potency [11] | outcome [12] | activity change, negative = inhibition ([13]; at 25.7 µM (top of the series)) -1.86% | activity change, negative = inhibition ([13]; at 57.5 µM (top of the series)) -0.43% | Potency [14]
active: Potency [1] 12.6 µM
-2.66% and 0.474%: max response [13, 20]

N#CCCn1c(=O)c(-c2ccc(F)cc2)nc2cnc(Oc3cccc(Cl)c3)nc21
inactive: Potency [9] > 9.22 µM | Potency [2] > 46 µM | Potency [3] | Potency [15] | outcome [5]
active: Potency [1] 0.501 µM

C/C(=C\COc1cc(=O)[nH]c2ccccc12)CCC(O)C(C)(C)O (centres undefined)
inactive: Potency [10] | outcome [5]

N#Cc1cccc(NC(=O)N2CC[C@@]3(CCCN(C(=O)c4cccc(F)c4)C3)C2)c1
inactive: activity change, negative = inhibition [6] -20.8% | activity, negative = inhibition [8] -2.81% | Potency [2] > 46 µM | Potency [3] | Potency [15] | Potency [4] | outcome [5]

NCC1OC(n2cnc3c(=O)[nH]c(N)nc32)C(O)C1O (centres undefined)
-2.83%: max response [13, 21]
-3.82%: max response [13, 20]
inactive: Potency [11] | outcome [12] | activity change, negative = inhibition ([13]; at 57.5 µM (top of the series)) 2.55% | Potency [14] | Potency [16] | Potency [17] | Potency [18] | Potency [19]

COc1ccc2c(c1)OCC(Cc1ccc(OC)c(OC(C)=O)c1)C2=O (centres undefined)
-2.44%: max response [13, 21]
inactive: Potency [4] | Potency [11] | outcome [12] | activity change, negative = inhibition ([13]; at 57.5 µM (top of the series)) 2.81% | Potency [16] | Potency [17] | Potency [18]
1.86%: max response [13, 20]

COc1ccc2c(c1)OCc1c-2oc2cc(OC)ccc12
8.38%: max response [13, 21]
-1.79%: max response [13, 20]
inactive: Potency [4] | Potency [11] | outcome [12] | activity change, negative = inhibition ([13]; at 57.5 µM (top of the series)) 8.22% | Potency [16] | Potency [17] | Potency [18] | Potency [19]

CC(=O)Oc1ccc2c(c1C(C)C)CCC1C(C)(C)CCC[C@@]21C (some centres undefined)
13.7%: max response [13, 20]
20.3%: max response [13, 21]
inactive: Potency [4] | Potency [11] | outcome [12] | activity change, negative = inhibition ([13]; at 57.5 µM (top of the series)) 2.03% | Potency [16] | Potency [17] | Potency [18] | Potency [19]

C#C[C@]1(OC(C)=O)CCC2C3CCC4=CC(=O)CCC4C3CC[C@]21C (some centres undefined)
-26.2%: max response [13, 21]
inactive: Potency [4] | Potency [11] | outcome [12] | activity change, negative = inhibition ([13]; at 57.5 µM (top of the series)) -18.5% | Potency [14] | Potency [16] | Potency [17] | Potency [18]
-10.7%: max response [13, 20]
